Screens: PubChem BioAssay, several laboratories
Shown are actives, neighbours in structure and some others; about 2.3% of the full set was active somewhere.
ADAM17 inh – inhibits human ADAM17 | P78536 | recombinant ADAM17, EDANS/DABCYL FRET peptide cleavage | inhibition, % at 6.95 µM | hit rate 0.83% among 370,000;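 active = inhibition above the mean of compounds lying between control limits plus 3 SD, set per campaign, cut at about 8.5% in these data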;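 also: 0% = DMSO-only wells as the low control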
Target sequence (P78536 215-824 limits assumed): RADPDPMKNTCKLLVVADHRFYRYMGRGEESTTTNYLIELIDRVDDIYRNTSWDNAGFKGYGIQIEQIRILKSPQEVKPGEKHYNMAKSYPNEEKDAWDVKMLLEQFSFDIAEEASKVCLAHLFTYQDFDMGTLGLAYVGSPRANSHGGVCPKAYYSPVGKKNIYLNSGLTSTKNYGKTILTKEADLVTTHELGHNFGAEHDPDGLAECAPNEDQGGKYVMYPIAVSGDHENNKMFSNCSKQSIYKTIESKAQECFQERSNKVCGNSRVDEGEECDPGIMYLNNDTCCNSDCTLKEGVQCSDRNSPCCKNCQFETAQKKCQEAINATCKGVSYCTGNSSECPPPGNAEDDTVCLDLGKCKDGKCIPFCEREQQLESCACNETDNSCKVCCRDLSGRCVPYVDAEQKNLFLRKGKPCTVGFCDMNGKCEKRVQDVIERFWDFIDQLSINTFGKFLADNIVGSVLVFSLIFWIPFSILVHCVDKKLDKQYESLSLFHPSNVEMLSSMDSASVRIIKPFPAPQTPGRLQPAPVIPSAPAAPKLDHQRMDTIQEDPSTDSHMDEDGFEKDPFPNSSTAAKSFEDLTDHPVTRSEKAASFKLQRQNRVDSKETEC
proKLK7 act – activators of human kallikrein-7 zymogen; P49862; purified proKLK7, EDANS-DABCYL substrate fluorescence; 100% is mature enzyme control, 0% vehicle; activation, % at 7 µM; hit rate 0.9% among 370,000;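 active = activation above the mean of all tested compounds plus 3 SD, computed per campaign excluding outliers beyond control limits, cut at about 13% in these data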
ADAM10 inh – ADAM10 inhibition, QFRET primary screen; O14672; recombinant ADAM10, EDANS/DABCYL FRET peptide cleavage, 3 h; inhibition, % at 7 µM; hit rate 0.62% among 370,000; AID 720582;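 active = inhibition above a per-campaign cutoff equal to the mean of compounds falling between control-based bounds plus 3 SD, cut at about 20% in these data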;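 also: 0% = DMSO wells while the 100% control is not disclosed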
V-ATPase pH – regulators of yeast V-ATPase proton transport; response, % at 10 µM; AID 504577; S. cerevisiae, pHLuorin cytosolic pH fluorescence; hit rate 0.37% among 350,000; in the data active = response mostly above about 7.3%, no sharp cut-off; inactive = mostly below about 5.4%; also: actives read high
ADAM10 confirm – confirmation of inhibitors of human ADAM10; hit rate 1% among 2,100; shares compounds with ADAM10 inh; AID 743208; ADAM10 QFRET peptide cleavage, EDANS fluorescence; inhibition, % at 6.95 µM;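 active = inhibition above about 20% chosen separately for each screening run, limit read from the data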;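 also: 0% = DMSO wells and 100% = marimastat wells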
ADAM17 counter – counter-screen for ADAM10 exosite inhibitors: inhibitors of human ADAM17; hit rate 0.5% among 2,100; shares compounds with ADAM10 inh; ADAM17 QFRET peptide cleavage, EDANS fluorescence; AID 743214; inhibition, % at 6.95 µM;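 active = mean triplicate inhibition above the solvent-only control wells' mean plus 3 SD, cut at about 12% in these data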;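 also: 0% = DMSO wells and 100% = marimastat wells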
ADAM10 ctr – inhibits human ADAM10 in ADAM17 exosite counter-screen; shares compounds with ADAM17 inh; recombinant ADAM10, EDANS/DABCYL FRET peptide cleavage, 3 h; inhibition, % at 6.95 µM; hit rate 47% among 2,900; AID 743256;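 active = mean inhibition over the triplicate runs exceeds the activity threshold set in the earlier primary screen, cut at about 20% in these data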;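 also: 0% = DMSO wells and 100% = marimastat wells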
ADAM17 confirm – human ADAM17 inhibition, confirmation. recombinant ADAM17, EDANS/DABCYL QFRET peptide cleavage. hit rate 65% among 2,900. inhibition, % at 6.95 µM. shares compounds with ADAM17 inh;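 active = mean inhibition across replicates above the hit cutoff set in the primary screen, cut at about 8.5% in these data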;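 also: 0% = DMSO wells and 100% = marimastat wells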
* hit, by the source's call; . = no result shown.

SMILES	ADAM17 inh	proKLK7 act	ADAM10 inh	V-ATPase pH	ADAM10 confirm	ADAM17 counter	ADAM10 ctr	ADAM17 confirm
NC1=NC2(CCCCC2)n2c(nc3ccccc32)N1	2	0	2	-1	.	.	.	.
O=C(Oc1cccc(/C=N/Nc2nc(Nc3ccccc3)nc(N3CCOCC3)n2)c1)c1ccco1	8.8*	0	22*	4	8	3	41*	23*
CN(C(=O)c1ccccn1)c1nnc(-c2cnccn2)s1	-3	9	-4	3	.	.	.	.
CCc1ccc(Cn2c(=O)n(Cc3ccc(C(=O)NCCCOC)cc3)c(=O)c3ccccc32)cc1	-7	1	-7	.	.	.	.	.
O=C(Cc1cccc2ccccc12)Nc1ccc(OC(F)F)c(Cl)c1	9.9*	0	23*	-3	6	2	30*	20*
Cc1ccc(NC(=O)NNC(=O)Cn2nc(-c3ccccc3)c(-c3ccccc3)c(C#N)c2=O)cc1	20*	0	20*	1	8	3	14	15*
CC(C)C1C(=O)N(Cc2cn(CC3CCCCC3)nn2)CCS(=O)(=O)N1Cc1ccc(-c2ccccc2)cc1 (stereo not given)	11*	0	22*	1	14	3	38*	15*
COc1ccc(-c2cn[nH]c2-c2ccc(OCc3ccc(F)cc3)cc2O)cc1OC	6	0	19	-1	.	.	.	.
COc1ccc(C2C3=C(N=C4SCC(=O)N42)c2ccccc2CC3)cc1 (stereo not given)	-7	-1	-25	4	.	.	.	.
CC(CCN1CCC(C(O)(c2ccccc2)c2ccccc2)CC1)Oc1cccc(Br)c1 (stereo not given)	7	1	12	.	.	.	.	.
Cc1noc(C)c1C(=O)OCC(=O)Nc1ccccc1C(=O)NC(C)c1ccccc1 (stereo not given)	-5	0	-1	2	.	.	.	.
C#CCNC(=O)C[C@H]1C(=O)N(Cc2ccc(OC)cc2)C2=CCCC[C@@]21C(=O)OCC	1	0	2	.	.	.	.	.
COc1cc(C(=O)c2ccccc2)c(OC)cc1C(=O)Nc1ccc(O)cc1	15*	0	30*	-2	-1	1	0	3
C=C(C)COc1ccc(-c2[nH]ncc2-c2ccccc2)c(O)c1	11*	0	24*	1	7	3	34*	17*
O=C(COC(=O)CC1c2ccccc2CCN1S(=O)(=O)c1ccc(F)cc1)Nc1ccccc1 (stereo not given)	6	0	11	-1	.	.	.	.
O=C(Nc1nc2ccc(F)cc2s1)C1CCN(S(=O)(=O)c2cc([N+](=O)[O-])ccc2Cl)CC1	8.8*	1	21*	0	5	2	15	13*
COc1ccc(S(=O)(=O)n2nc(-c3ccc(Cl)cc3)cc2N)cc1	9.0*	0	21*	-3	3	1	15	8.9*
CC(=O)CC[C@@H]1CC[C@]2(CCCN(S(=O)(=O)c3ccccc3)C2)O1	0	0	-3	.	.	.	.	.
O=C(CNC(=S)N(Cc1ccccc1)Cc1ccccc1F)NCCc1ccc(Cl)cc1	10*	-1	24*	-2	10	4	21*	14*
O=c1cn[nH]c2ccccc12	-4	-1	-2	-7	.	.	.	.
O=C(COC(=O)c1cccc(S(=O)(=O)N2CCOCC2)c1)Nc1nc(-c2ccccc2Cl)cs1	16*	0	37*	2	10	4	35*	17*
CCCCCCn1c(=O)n2n(c1=O)[C@@H]1CN(S(=O)(=O)c3ccc(C)cc3)C[C@]1(O)[C@@H](OC(=O)NCc1ccccc1)C2	9.9*	-1	22*	2	4	1	33*	16*
Nn1c(SCC(=O)Nc2cc(C(F)(F)F)ccc2Cl)nnc1-c1n[nH]c2c1CCC2	-1	0	-1	.	.	.	.	.
CON(c1nc(Cl)nc(N(C)C)n1)S(=O)(=O)c1ccc(C)cc1	4	-1	-8	2	.	.	.	.
Nc1ccc2nc(-c3cccc(-c4nc5ccc(N)cc5[nH]4)c3)[nH]c2c1	-5	0	0	-1	.	.	.	.
SMILES	ADAM17 inh	proKLK7 act	ADAM10 inh	V-ATPase pH	ADAM10 confirm	ADAM17 counter	ADAM10 ctr	ADAM17 confirm
CCOC(=O)C1=CCC(c2ccccc2)N(S(=O)(=O)c2ccccc2)C1 (stereo not given)	15*	1	22*	.	3	1	13	6
CCc1ccc(/C=c2\s/c(=C\C(=O)C(C)(C)C)[nH]c2=O)cc1	17*	-1	33*	2	11	5	20*	17*
Fc1ccccc1N1CCN(C2CCCN(Cc3cccc(C(F)(F)F)c3)C2)CC1 (stereo not given)	-1	-1	2	3	.	.	.	.
COC(=O)[C@]12C[C@H](CC(=O)NCCc3ccccc3OC)C(=O)N(CCC3=CCCCC3)C1=C[C@H](COCc1ccccc1)O[C@@H]2C	-3	1	-3	.	.	.	.	.
NNC(=O)/C(=N/Nc1ccccc1)S(=O)(=O)c1ccc(Cl)cc1	11*	-1	21*	-4	4	3	15	9.9*
CC(=O)N1CCCN(S(=O)(=O)c2ccc3c(c2)c(=O)n(C)c(=O)n3C)CC1	2	0	5	.	.	.	.	.
O=C(OCC(=O)c1c[nH]c2ccccc12)c1cccc(S(=O)(=O)N2CCCCCC2)c1	12*	-1	27*	4	8	2	18	8.7*
COc1ccc(N(CC(=O)Nc2ccc(F)cc2)S(=O)(=O)c2ccccc2[N+](=O)[O-])c(OC)c1	11*	1	25*	2	2	1	32*	14*
OC(c1cc(F)cc(Cl)c1)c1ncc(-c2ccc(Cl)cc2)[nH]1 (stereo not given)	17*	0	29*	.	5	0	21*	11*
O=C(CSc1nc2ccccc2s1)NNC(=S)Nc1ccc(Br)cc1	13*	0	21*	4	3	1	12	7
Cc1noc(C)c1NC(=O)Nc1ccc2c(c1)C(=O)N([C@@H](C)CO)C[C@@H](C)[C@H](CN(C)S(=O)(=O)c1ccc(F)cc1)OCCCC[C@H](C)O2	-1	.	0	.	.	.	.	.
COc1cc(/C=N\NC(=O)c2ccc(Cl)cc2)ccc1Oc1ccc([N+](=O)[O-])cn1	11*	0	24*	-4	4	1	15	8
COc1ccc(S(=O)(=O)N2CCC(c3cc(-c4cccc5ccccc45)n[nH]3)CC2)cc1	11*	1	25*	0	18	5	6	9.1*
